Laboratory results reported in PubChem BioAssay (NCATS).
Results filed as inconclusive are left out. Calls of active or inactive are those of the source. The call rests on the fitted dose curve; in most records, active means well fitted curve in the direction sought with a large enough effect; inconclusive means small, poorly fitted or top-dose-only effect, or another doubt; inactive means no such curve, though single readings can be large; an effect the other way counts as inactive or inconclusive.

What was measured:
[1] = Quantitative High-Throughput drug screen in 47 multiple myeloma cell lines against the NCATS MIPE library collection: JIM3_ECACC cell viability assay (AID 1918963; further: nearly all actives have a fitted effect of over 35% in size)
Method in brief: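 Primary qHTS used for cherry-picking: cells at 500/well, library compounds for 48 h (37C, 5% CO2), luminescent ATP assay.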

[2] = Quantitative High-Throughput drug screen in 47 multiple myeloma cell lines against the NCATS MIPE library collection: JIM1_ECACC cell viability assay (AID 1918964)
Method in brief: (§1)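 Luminescent ATP measurement with CellTiter-Glo gives viability, scaled between DMSO-only wells (100%) and media-only wells (0%). Cells, 500 per well, faced library compounds for 48 hours at 37C.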

[3] = Quantitative High-Throughput drug screen in 47 multiple myeloma cell lines against the NCATS MIPE library collection: INA6_PLB cell viability assay (AID 1918965; further: nearly all actives have a fitted effect of over 55% in size)
Method in brief: (§2)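 We plated 500 myeloma cells per well, pinned in MIPE 4.0 compounds, and incubated for 48 hours at 37C. ATP was then quantified with CellTiter-Glo, with DMSO and media-only wells defining 100% and 0%.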

[4] = Quantitative High-Throughput drug screen in 47 multiple myeloma cell lines against the NCATS MIPE library collection: JJN3_DSMZ cell viability assay (AID 1918966; further: nearly all actives have a fitted effect of over 50% in size)
Method in brief: as §1

[5] = Quantitative High-Throughput drug screen in 47 multiple myeloma cell lines against the NCATS MIPE library collection: H1112_PLB cell viability assay (AID 1918967; further: nearly all actives have a fitted effect of over 30% in size)
Method in brief: as §1

[6] = Quantitative High-Throughput drug screen in 47 multiple myeloma cell lines against the NCATS MIPE library collection: Karpas25_ECACC cell viability assay (AID 1918968; further: nearly all actives have a fitted effect of over 35% in size)
Method in brief: as §1

[7] = Quantitative High-Throughput drug screen in 47 multiple myeloma cell lines against the NCATS MIPE library collection: KMS27_JCRB cell viability assay (AID 1918970); further: nearly all actives have a fitted effect of over 30% in size
Method in brief: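 Each line is seeded at 500 cells per well and treated with library compounds for 48 hours under 37 °C, 5% CO2. CellTiter-Glo is then added for 5 min at room temperature before median relative luminescence is recorded.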

[8] = Quantitative High-Throughput drug screen in 47 multiple myeloma cell lines against the NCATS MIPE library collection: KMS12BM_JCRB cell viability assay (AID 1918971); further: nearly all actives have a fitted effect of over 35% in size
Method in brief: (§3)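 qHTS of the MIPE 4.0 collection: 500 myeloma cells/well, 48 h drug exposure at 37C in 5% CO2, then CellTiter-Glo for 5 min at room temperature before luminescence reading.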

[9] = Quantitative High-Throughput drug screen in 47 multiple myeloma cell lines against the NCATS MIPE library collection: KMS12PE_JCRB cell viability assay (AID 1918972); further: nearly all actives have a fitted effect of over 30% in size
Method in brief: as §2

[10] = Quantitative High-Throughput drug screen in 47 multiple myeloma cell lines against the NCATS MIPE library collection: KMS21BM_JCRB cell viability assay (AID 1918974); details: ATP luminescence, 48 h; viability: at 45.8 µM (top of the series) unless noted
Method in brief: as §1

[11] = Quantitative High-Throughput drug screen in 47 multiple myeloma cell lines against the NCATS MIPE library collection: KMS26_JCRB cell viability assay (AID 1918975); further: nearly all actives have a fitted effect of over 45% in size
Method in brief: as §3

[12] = Quantitative High-Throughput drug screen in 47 multiple myeloma cell lines against the NCATS MIPE library collection: MMM1_PLB cell viability assay (AID 1918976); further: nearly all actives have a fitted effect of over 35% in size
Method in brief: (§4)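 Plated at 500 cells per well, myeloma lines received MIPE 4.0 compounds by pin tool. Following 48 h culture at 37 °C, CellTiter-Glo luminescence gave viability relative to DMSO and media-only controls.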

[13] = Quantitative High-Throughput drug screen in 47 multiple myeloma cell lines against the NCATS MIPE library collection: MOLP8_DSMZ cell viability assay (AID 1918977); further: nearly all actives have a fitted effect of over 45% in size
Method in brief: as §4

[14] = Quantitative High-Throughput drug screen in 47 multiple myeloma cell lines against the NCATS MIPE library collection: NCIH929_DSMZ cell viability assay (AID 1918978); further: nearly all actives have a fitted effect of over 35% in size
Method in brief: as §4

[15] = Quantitative High-Throughput drug screen in 47 multiple myeloma cell lines against the NCATS MIPE library collection: OCIMY1_PLB cell viability assay (AID 1918979); further: nearly all actives have a fitted effect of over 35% in size
Method in brief: as §4

[16] = Quantitative High-Throughput drug screen in 47 multiple myeloma cell lines against the NCATS MIPE library collection: MM1S_ATCC cell viability assay (AID 1918980); further: nearly all actives have a fitted effect of over 45% in size
Method in brief: as §4

[17] = Quantitative High-Throughput drug screen in 47 multiple myeloma cell lines against the NCATS MIPE library collection: MM1R_ATCC cell viability assay (AID 1918981); further: nearly all actives have a fitted effect of over 35% in size
Method in brief: as §4

[18] = Quantitative High-Throughput drug screen in 47 multiple myeloma cell lines against the NCATS MIPE library collection: LP1_DSMZ cell viability assay (AID 1918982); further: nearly all actives have a fitted effect of over 35% in size
Method in brief: as §4

[19] = Quantitative High-Throughput drug screen in 47 multiple myeloma cell lines against the NCATS MIPE library collection: KMS28PE_JCRB cell viability assay (AID 1918983); further: nearly all actives have a fitted effect of over 35% in size
Method in brief: as §4

[20] = Quantitative High-Throughput drug screen in 47 multiple myeloma cell lines against the NCATS MIPE library collection: KMS20_JCRB cell viability assay (AID 1918973); further: nearly all actives have a fitted effect of over 45% in size
Method in brief: as §1
Potency means the concentration at half of the fitted maximal effect.

| SMILES | Potency [1] | Potency [2] | Potency [3] | Potency [4] | Potency [5] | Potency [6] | Potency [7] | Potency [8] | Potency [9] | Potency [10] | Potency [11] | Potency [12] | Potency [13] | Potency [14] | Potency [15] | Potency [16] | Potency [17] | Potency [18] | Potency [19] | Potency [20] |
| --- | --- | --- | --- | --- | --- | --- | --- | --- | --- | --- | --- | --- | --- | --- | --- | --- | --- | --- | --- | --- |
| C[C@@H](Oc1cc(-c2cnn(C3CCNCC3)c2)cnc1N)c1c(Cl)ccc(F)c1Cl | 8.33 µM (active) | 3.72 µM (active) | 4.69 µM (active) | 8.33 µM (active) | 11.8 µM (active) | 2.35 µM (active) | 26.4 µM (active) | 16.6 µM (active) | 6.62 µM (active) | 8.33 µM (active) | 14.8 µM (active) | 9.35 µM (active) | 13.2 µM (active) | 3.32 µM (active) | 20.9 µM (active) | 18.7 µM (active) | 14.8 µM (active) | 14.8 µM (active) | 11.8 µM (active) | – |
| CC(C)C[C@H](NC(=O)CNC(=O)c1cc(Cl)ccc1Cl)B(O)O | 0.105 µM (active) | 0.105 µM (active) | 0.0372 µM (active) | 0.105 µM (active) | 0.105 µM (active) | 0.0418 µM (active) | 0.118 µM (active) | 0.132 µM (active) | 0.0743 µM (active) | – | 0.118 µM (active) | 9.35 µM (active) | – | 0.0372 µM (active) | 0.0662 µM (active) | 0.0418 µM (active) | 0.0418 µM (active) | 0.132 µM (active) | 0.0833 µM (active) | 0.132 µM (active) |
| Cc1coc2c1C(=O)C(=O)c1c-2ccc2c1CCCC2(C)C | 6.62 µM (active) | inactive | 16.6 µM (active) | 11.8 µM (active) | 8.33 µM (active) | 8.33 µM (active) | 0.166 µM (active) | 5.26 µM (active) | – | – | 2.96 µM (active) | – | – | 13.2 µM (active) | – | – | 18.7 µM (active) | 4.18 µM (active) | – | 9.35 µM (active) |
| O=C(NC1CCNCC1)c1[nH]ncc1NC(=O)c1c(Cl)cccc1Cl | 0.526 µM (active) | 0.264 µM (active) | 0.59 µM (active) | 0.187 µM (active) | 1.05 µM (active) | 0.372 µM (active) | 0.526 µM (active) | 0.235 µM (active) | – | 0.118 µM (active) | 0.187 µM (active) | 0.418 µM (active) | 0.148 µM (active) | 0.418 µM (active) | 2.64 µM (active) | 0.105 µM (active) | 0.296 µM (active) | 0.264 µM (active) | 0.235 µM (active) | 0.469 µM (active) |
| CC[C@@]1(O)C(=O)OCc2c1cc1n(c2=O)Cc2cc3cc(O)ccc3nc2-1 | 1.66 µM (active) | 0.235 µM (active) | 0.0166 µM (active) | 1.87 µM (active) | 0.148 µM (active) | 0.209 µM (active) | 0.0187 µM (active) | 0.526 µM (active) | 1.05 µM (active) | – | – | 11.8 µM (active) | 0.662 µM (active) | 0.296 µM (active) | 1.66 µM (active) | 0.0526 µM (active) | 0.0662 µM (active) | 2.64 µM (active) | 0.469 µM (active) | 0.235 µM (active) |
| Cc1cc(Nc2cc(N3CCN(C)CC3)nc(C=Cc3ccccc3)n2)n[nH]1 | 7.62 µM (active) | 4.81 µM (active) | 3.4 µM (active) | 30.3 µM (active) | 38.2 µM (active) | 8.55 µM (active) | 15.2 µM (active) | 48.1 µM (active) | – | – | 21.5 µM (active) | 30.3 µM (active) | 9.59 µM (active) | 6.79 µM (active) | 5.4 µM (active) | 17.1 µM (active) | 13.6 µM (active) | 34 µM (active) | – | 4.29 µM (active) |
| COc1cc2c(NC3CCN(C(C)C)CC3)nc(C3CCCCC3)nc2cc1OCCCN1CCCC1 | 8.33 µM (active) | 23.5 µM (active) | 3.72 µM (active) | 13.2 µM (active) | 9.35 µM (active) | 7.43 µM (active) | 7.43 µM (active) | 7.43 µM (active) | – | – | 6.62 µM (active) | 6.62 µM (active) | 7.43 µM (active) | 5.26 µM (active) | 7.43 µM (active) | 4.18 µM (active) | 6.62 µM (active) | 5.26 µM (active) | – | 2.35 µM (active) |
| C1=CCOCc2cc(ccc2OCCN2CCCC2)Nc2nccc(n2)-c2cccc(c2)OCC1 | 2.64 µM (active) | 0.743 µM (active) | 1.48 µM (active) | 4.18 µM (active) | 5.26 µM (active) | 1.66 µM (active) | 1.48 µM (active) | 7.43 µM (active) | – | – | – | 3.32 µM (active) | 2.09 µM (active) | 2.35 µM (active) | 5.9 µM (active) | 2.64 µM (active) | 2.64 µM (active) | 2.64 µM (active) | 3.72 µM (active) | 2.35 µM (active) |
| Nc1ncnc2c1c(-c1cccc(OCc3ccccc3)c1)cn2C1CC(CN2CCCC2)C1 (stereo unspecified) | 0.0833 µM (active) | 0.296 µM (active) | 6.62 µM (active) | 5.9 µM (active) | 16.6 µM (active) | 0.148 µM (active) | 18.7 µM (active) | 23.5 µM (active) | 9.35 µM (active) | – | 4.69 µM (active) | 1.05 µM (active) | 16.6 µM (active) | 0.0833 µM (active) | – | 1.87 µM (active) | 1.66 µM (active) | 5.9 µM (active) | 1.05 µM (active) | 0.132 µM (active) |
